Assay results reported in PubChem BioAssay.
Values joined by “and” are separate entries in the source; they are usually repeats but may differ in a detail not shown here. Identical values can stand only once. For some of these results: Results with a measured potency or affinity are listed apart. Active and inactive are the calls of the source. Unless noted, how the calls were made is not given here.

Legend:
[1] = polyglutamine-triggered caspase-3 activation inhibitors, cell-based (AID 1583); conditions: polyglutamine-induced caspase-3 activation, cell assay; stronger effect = higher value;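 tested at 10 µM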
[2] = suppressors of polyQ aggregation in yeast, 75Q-TubU reporter (AID 1593); conditions: Yeast 75Q polyglutamine aggregation reporter
[3] = rescue of polyQ-huntingtin neuronal dysfunction in worms, whole organism, C. elegans mechanosensory neurons, N-terminal huntingtin (AID 1599); conditions: touch response, stronger effect = higher value
[4] = inhibitors of mitochondrial cytochrome c release, biochemical, purified mitochondria (AID 1603); conditions: stronger effect = lower value;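 further: mouse liver mitochondria challenged with calcium chloride; signal normalized to the plate average as 100%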
[5] = inhibitors of polyQ protein aggregation (AID 1604); conditions: polyglutamine-induced protein aggregation inhibition assay; stronger effect = higher value; tested at 2.5 µM
[6] = enhancers of glutamate uptake in motor neurons, MN-1 cell line (AID 1612); conditions: MN-1 motor neuron cells, stronger effect = higher value;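 further: tested at 1 µM final; 0% = mean of DMSO vehicle wells on each plate; positive means more glutamate uptake than control and negative means less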
[7] = suppressors of polyglutamine aggregation in yeast, 75Q-TubH (AID 1616); conditions: S. cerevisiae 75Q-TubH polyglutamine aggregation suppression; stronger effect = higher value
[8] = hESC survival regulators, cell-based (AID 493140); conditions: human embryonic stem cell survival screen; stronger effect = higher value;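 further: cells exposed to compounds for four days before counting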
[9] = system: Hepatitis C virus NS3 helicase; assay: HCV NS3 helicase inhibitors, primary screen, biochemical, fluorescence polarization, LOPAC1280 library (AID 687035; in the data active means inhibition above about 37%); conditions: Purified HCV NS3 helicase, Cy5-dT15 ssDNA binding fluorescence polarization; stronger effect = higher value; concentration not given here
[10] = Cy5 fluorescence interference with SSB-bound oligo, artefact control for HCV NS3 helicase inhibitor project, biochemical, NIH Clinical Collection, E. coli SSB (AID 743268)
[11] = modulation of C. elegans fzo-1 (AID 1259413);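 further: fzo-1 mutant C. elegans worms in liquid wells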; conditions: C. elegans fzo-1 modulator screen, mean read-out; stronger effect = higher value
[12] = system: R275C; assay: modulators of BK channel variants, profiling panel, selectivity assay, cell-based, U2OS BacMam, thallium flux, beta subunits (AID 1259406;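 active means thallium flux through the channel raised or lowered by more than 3 SD from vehicle-only wells, actives on both sides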;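 further: initial slope of Thallos dye fluorescence rise after thallium is added; log ratio against the mean of 0.3% DMSO vehicle wells on the same plate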); conditions: at 30 µM
[13] = system: R275C/beta1; assay: as above; conditions: at 30 µM
[14] = system: R275C/beta2Delta; assay: as above; conditions: at 30 µM
[15] = liver-stage malaria parasite growth inhibition, primary screen, cell-based, HepG2, luciferase luminescence, HepG2 viability (AID 624349; in the data active means parasite load remaining mostly below about 12%, no sharp cut-off; inactive means mostly above about 10%;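 further: 100% = mean of DMSO negative control wells on the same plate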); conditions: P. berghei liver stage in HepG2, luciferase luminescence, concentration not given here; parasite load remaining: stronger effect = lower value; viability: measured here: HepG2 viability without parasites
[16] = viability rescue of complex I mutant cybrids, primary screen, cell-based, galactose medium, ATP luminescence (AID 1645843;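 active means z-score of at least 1.8 in each of two replicates, scored against plate mean and spread of sample wells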;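 further: positive z means more ATP and so rescue of galactose-driven cybrid death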); conditions: complex I mutant cybrid cells, 72 h, stronger effect = higher value

COc1ccc2c(c1)c(CC(=O)O)c(C)n2C(=O)c1ccc(Cl)cc1
inhibition [1]: 24.4% | score [2]: -1.46 | rescue above control [3]: -5.76 | cytochrome c release ratio [4]: 0.82 | inhibition of aggregation [5]: -6.06% | glutamate uptake change [6]: 7.33% | aggregation suppression score [7]: 0.0101 | survival [8]: 13.2 (inactive) | inhibition [9]: -5% (inactive) | fluorescence ratio [10]: 1.02 (inactive) | mean signal [11]: 244 (inactive) | log fold change Tl+ flux [12]: 0.074 (inactive) | log fold change Tl+ flux [13]: 0.196 (active) | log fold change Tl+ flux [14]: 0.128 (active)

Nc1nc2ccc(OC(F)(F)F)cc2s1
survival [8]: 22.5 (inactive) | inhibition [9]: -3% (inactive) | fluorescence ratio [10]: 0.95 (inactive) | mean signal [11]: 260 (inactive)

CCOC(=O)N1CCC(=C2c3ccc(Cl)cc3CCc3cccnc32)CC1
inhibition [1]: 15.4% | score [2]: 0.8 | rescue above control [3]: -2.91 | cytochrome c release ratio [4]: 4.23 | inhibition of aggregation [5]: 56.9% | glutamate uptake change [6]: -2.42% | aggregation suppression score [7]: 0.519 | parasite load remaining [15]: 39.1% (inactive) and 10.2% (inactive) and 5.21% (inactive) | viability [15]: 101% and 59.1% and 70% | inhibition [9]: 0% (inactive) | fluorescence ratio [10]: 0.91 (inactive) | mean signal [11]: 253 (inactive)

CCn1cc(C(=O)O)c(=O)c2cc(F)c(N3CCNCC3)cc21
inhibition [1]: -2.25% | score [2]: 0.92 | rescue above control [3]: 3.5 | cytochrome c release ratio [4]: 0.95 | inhibition of aggregation [5]: 52.4% | glutamate uptake change [6]: -6.97% | aggregation suppression score [7]: 1.19 | survival [8]: 20.2 (inactive) | mean signal [11]: 207 (inactive) | z-score [16]: 0.67 (inactive)

O=c1n(CCCN2CCN(c3cccc(Cl)c3)CC2)nc2ccccn12
inhibition [1]: 17.6% | score [2]: 1.36 | rescue above control [3]: 8.41 | cytochrome c release ratio [4]: 1.04 | inhibition of aggregation [5]: -2.89% | glutamate uptake change [6]: 4.27% | aggregation suppression score [7]: 1.27 | survival [8]: 27.2 (inactive) | inhibition [9]: 0% (inactive) | fluorescence ratio [10]: 1.01 (inactive) | mean signal [11]: 242 (inactive) | z-score [16]: -0.33 (inactive) and 0.63 (inactive) | log fold change Tl+ flux [12]: 0.0186 (inactive) | log fold change Tl+ flux [13]: 0.025 (inactive) | log fold change Tl+ flux [14]: 0.0634 (inactive)
